Columns and labels:
Assay in all cases: PBM binding z-score (relative to random genomic background probes); higher = stronger binding; sequences stand for … in GC…GCGATTGACAGCGTAGAATGAAGG
[1] = test system: RARb homodimer (NR concentration 270 nM)
Outline: (§1)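 Ligand-free nuclear receptor dimers were bound for 1 h to custom Agilent 4×180K protein-binding microarrays. Detection used antibodies against each partner (one per run). Binding z-scores rest on regression-normalized fluorescence, with random background probes as the reference.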

[2] = test system: RARg:RXRa (NR concentration 270 nM, RXRa partner concentration 90 nM)
Outline: as §1

[3] = test system: RARg homodimer (NR concentration 270 nM)
Outline: as §1

[4] = test system: RXRa DBDmut IVT, anti-RXR (DBD mutation: RXRa K156A/R161A, NR concentration 90 nM)
Outline: as §1

[5] = test system: RXRa homodimer (NR concentration 180 nM)
Outline: as §1

[6] = test system: THRa:RXRa (NR concentration 90 nM, RXRa partner concentration 90 nM)
Outline: as §1

[7] = test system: THRa homodimer (NR concentration 90 nM)
Outline: as §1

[8] = test system: VDR homodimer (NR concentration 270 nM)
Outline: as §1

| Sequence | PBM binding z-score [1] | PBM binding z-score [2] | PBM binding z-score [3] | PBM binding z-score [4] | PBM binding z-score [5] | PBM binding z-score [6] | PBM binding z-score [7] | PBM binding z-score [8] |
| --- | --- | --- | --- | --- | --- | --- | --- | --- |
| TTACCAAGGTGAGGGTCGTTGATCCCTCTGTAGA | 0.945 | 0.785 | 0.443 | -0.138 | 1.37 | 1.8 | 0.423 | 0.171 |
| ACAGACAGGTGATGAAGGCAACTCAGGCTATCAT | -0.412 | 0.106 | 0.345 | -0.405 | 0.152 | 0.815 | -0.588 | -0.37 |
| CGAACTAGGTCATCCAGGATAGTGAATACATTGA | 3.03 | 3.82 | 4.37 | 2.18 | 2.75 | 3.26 | 1.49 | 0.935 |
| ATATGTAGGTTACATCCAGGTCATTCAGGCTATG | 3.23 | 3.8 | 2.4 | 1.19 | 2.91 | 4.23 | 3.46 | 2.88 |
| CGAACTAGGTTATCCAGGACAGTGAATACATTGA | 0.559 | 0.544 | 1.04 | 0.958 | 0.343 | 2.45 | 1.19 | 0.455 |
| GGAACGAGGGCAAGTTGATACCAGAGTTTGATGG | 1.43 | 1.53 | 2.1 | 2.56 | 1 | 1.31 | -0.003 | 2.05 |
| TCTTGTAGATCAAAAGTTAAGAAAGCCGAAGCCT | -0.728 | 0.0681 | -0.147 | 0.742 | 0.126 | -0.34 | -1.33 | -0.181 |
| GCGACTGGGGCATCAGCAGGTTACCAGAACTTAA | 0.768 | 0.911 | 0.328 | -0.241 | 0.262 | 0.858 | -0.159 | -0.517 |
| CCTACTGGGCCATCAGGACATTGATATCAACGTT | 0.152 | 0.263 | 0.554 | -0.317 | -0.395 | 1.41 | 1.27 | 0.257 |
| AGAATGAGGTTATACGTCGATCAGGGAAGAAAGT | 0.644 | 1.73 | 0.993 | 1.69 | 2.07 | 2.01 | 0.495 | 0.866 |
| CCTCACGGGTCACTGACAGGTTATAGCATTTGGA | 3.33 | 5.64 | 4.5 | 1.81 | 4.65 | 2.77 | 0.669 | 1.02 |
| TGTAGTTGGTCAAAGGTCACACACTCGAAATGCG | 4.97 | 7.09 | 6.06 | 1.24 | 8.07 | 4.1 | 2.18 | 2.51 |
| ACTATTAGTTGAGACGAGTGCAACCGATAGGTTG | -0.322 | 0.00696 | 0.277 | 0.58 | 0.199 | 0.501 | -0.775 | 1.49 |
| TTACCAAGGTGAGCTGTGGTCGTTGATCCAACTC | 0.173 | 0.108 | -0.154 | -0.592 | 0.152 | 1.78 | -0.136 | -0.783 |
| ATCTCTAGGTAACTAAGTTCAGTGAATGCCGAAC | 1.92 | 1.03 | 0.956 | 1.16 | 0.699 | 1.67 | 0.66 | 2.04 |
| TCATATAGGTAAATAGGTGAAAGTCCGTAAGTTA | 1.17 | 1.26 | 0.407 | 1.39 | 1.62 | 0.865 | 0.0399 | 0.337 |
| GGACCGAGGGCAAAGTTGATAGCATCTGTCGACG | 1.42 | 2.15 | 1.79 | 2.07 | 2.15 | 1.04 | -0.484 | 1.07 |
| ATCTCCAGGTAACCAAGTTCAGTGAATGCCGAAC | 1.58 | 0.664 | 0.86 | 1.06 | 0.486 | 1.96 | 1.31 | 3.04 |
| ACTAGTTGGTCAGCTGATGTCACACACAATTCGG | 1.06 | 0.65 | 1.08 | 0.494 | 0.485 | 1.29 | 0.161 | 0.144 |
| CAAACTAGGTCACAGAGGTCAAGGTCCGTGCGTA | 5.39 | 7.22 | 7.73 | 2.61 | 7.09 | 5.05 | 3.46 | 4.66 |
| TGAATGATGTTATAAGATCAGGGAACGTTGCAAA | -0.648 | 0.116 | 0.244 | -1.01 | 0.153 | -0.185 | -0.281 | -0.22 |
| ATCTCAAGGTAAAGTTCAGTGAAAGATCGATAGA | 2.72 | 2.43 | 2.96 | 1.69 | 1.76 | 1.78 | 0.667 | 2.24 |
| TCTCGTAGATCAACAGGAGGTTAAGAAAGATCGA | 0.63 | 0.917 | 0.145 | 0.538 | 1.01 | 0.902 | -0.325 | -0.382 |
| TCTATTAGTTGTAGGGCAACCGACGAGTCCGTTT | 0.489 | 0.147 | 0.469 | 1.17 | 0.403 | 0.112 | 0.0984 | 1.13 |
| TCTAGTTGGTCAAAGGTTACACACTCGAAATGCG | 2.96 | 4.04 | 2.46 | 1.54 | 4.59 | 2.37 | 1.01 | 1.23 |
| GCGACTGGGGCATCAGCAGGTTTCCATAACTTAA | 0.345 | -0.102 | -0.261 | 0.099 | -0.0783 | -0.0527 | -0.144 | 0.168 |
| TCATATAGGGAAATGCTAGGTGAAAGTCCGATCT | 0.336 | 0.235 | 0.101 | 1.66 | 0.678 | 0.846 | 0.365 | 0.19 |
| CTCGAAAGGTCGGGTGAGGTGAGTATACGGATAA | 3.12 | 3.42 | 3.43 | 0.73 | 3.05 | 5.11 | 1.91 | 0.829 |
| ACTAGCAGGCCAAGTGTCACTCAAGATTAGTCCG | 0.681 | 0.433 | 0.865 | 0.117 | 0.215 | 0.0959 | -0.248 | -0.143 |
